Sampled rows, rich in hits. Any-hit rate of the full collection: about 19%.
SARS PLpro yeast – blocks SARS-CoV papain-like protease in a yeast assay; S. cerevisiae expressing SARS-CoV PLpro, growth rescue; Potency, µM (highest dose often 32.9 µM), without a hit: top-dose activity, positive = growth rescue, most hits filed as activators; hit rate 0.19% among 330,000; calls by dose curve; further: potency means the concentration at half of the fitted maximal effect; 0% is about no effect; nearly all actives have a fitted effect of over 55% in size
Shiga toxin inh – blocks Shiga toxin action in Vero cells | Vero cells, Shiga toxin protein synthesis inhibition reporter | inhibition, % at 38.7 µM | hit rate 9.2% among 290,000; in the data active means inhibition mostly above about 28%, no sharp cut-off; inactive means mostly below about 43%; further: 0% is about no effect
CHX counter – counter-screen for Shiga toxin inhibitors: cycloheximide protein synthesis inhibition; cell reporter, cycloheximide protein synthesis inhibition counterscreen; max response, %; hit rate 12% among 300,000; AID 2314; in the data active means max response mostly above about 13%, no sharp cut-off; inactive means mostly below about 14%; further: read at 38.3 µM for the half of the compounds with a filed dose; 0% is about no effect
Pf growth 96h – P. falciparum growth inhibition at 96 hour, primary screen for plastid delayed-death inhibitors; P. falciparum luciferase reporter growth, 96 h; hit rate 6.9% among 320,000; Potency, µM (doses to about 28.7 µM), for the others: top-dose activity change, negative = inhibition, hits mostly inhibitors; further: potency means the concentration at half of the fitted maximal effect; on the % scale 0 is the no-effect control and ±100 the full control effect
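Two parasite generations (96 h, 37 C, 5% CO2) of compound exposure in infected erythrocytes (0.05% parasitemia, 2% hematocrit). Luciferase-reporter P. falciparum; decreased luminescence indicates inhibited growth, aimed at apicoplast-acting delayed death.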
Pf growth 48h – inhibits P. falciparum growth in the first generation, 48 h; AID 504832; P. falciparum luciferase growth in erythrocytes, 48 h; Potency, µM (top dose mostly 28.7 µM), without a hit: top-dose activity change, negative = inhibition, hits mostly inhibitors; hit rate 5.9% among 310,000; further: potency means the concentration at half of the fitted maximal effect; on the % scale 0 is the no-effect control and ±100 the full control effect
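Erythrocytes infected with P. falciparum carrying an integrated firefly luciferase reporter (2% hematocrit, 0.1% parasitemia final) were exposed to compounds in RPMI 1640 with 0.5% Albumax at 37 C, 5% CO2. Growth inhibition was scored as reduced luminescence.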
AMA1-RON2 inh – inhibitors of Plasmodium falciparum AMA1-RON2 interaction; AlphaScreen AMA1-biotinylated RON2 peptide binding; Potency, µM (doses to about 58.2 µM), for the others: top-dose activity change, negative = inhibition, actives largely listed as inhibitors; hit rate 0.2% among 360,000; AID 720542;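 further: potency means the concentration at half of the fitted maximal effect; 0% = vehicle wells and -100% = peptide control; nearly all actives have a fitted effect of over 45% in size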
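AMA1 (3D7) with his tag at 25 nM final met compounds first, then biotinylated RON2 peptide at 25 nM; detection used donor plus acceptor beads, 10 µg/mL apiece, read by AlphaScreen after 30 min at room temperature.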
Active calls of the source: *; ? = inconclusive; nt = no result shown; [ ] = remark or other dose. Unless noted, the call rests on the fitted dose curve; in most records, active means well fitted curve in the direction sought with a large enough effect; inconclusive means small, poorly fitted or top-dose-only effect, or another doubt; inactive means no such curve, though single readings can be large; an effect the other way counts as inactive or inconclusive.

SMILES	SARS PLpro yeast	Shiga toxin inh	CHX counter	Pf growth 96h	Pf growth 48h	AMA1-RON2 inh
COc1ccc(-n2c(C)cc(C(=O)COC(=O)c3ccc(O)cc3O)c2C)cc1	-11.5%	nt	nt	11.7µM*	7.38µM*	-1.6%
CCOC(=O)C1(Cc2ccc(OC)cc2)CCN(C(=O)c2cc3ccccc3[nH]2)CC1	-4.0%	118.3*	53.9*	32.7%	13.2%	-5.9%
CC(=O)CC1OC(=O)C(Br)=C1NCc1ccccc1 (stereo unspecified)	-10.3%	28.5	21.9*	7.38µM*	-2.0%	-2.6%
Cc1nn(C(C)C(=O)NCCCc2ccccc2)c(=O)c2nn(-c3ccccc3)c(C)c12 (stereo unspecified)	3.3%	-5.7	-7.2	?	-22.5%	11.4%
CCCCCn1ncc2c3sc(C)cc3n(C)c2c1=O	nt	91.0*	31.8*	nt	nt	nt
O=C(NC(=S)Nc1cc(C(F)(F)F)ccc1Cl)c1ccccc1	3.0%	16.8	-2.6	?	21.7%	38.9%
NC(=Nc1ccc(Br)cc1)c1ccccc1	7.0%	76.0*	19.7*	8.7%	37.1%	4.4%
CCc1ccc(C(=O)Nc2cc(C)ccc2F)s1	-2.9%	104.8*	70.2*	120.1%	37.7%[1.15 µM]	3.6%
CCSc1nnc(Nc2ccc(C)cc2)s1	6.1%	124.0*	38.3*	16.0%	55.7%	-9.7%
COc1ccc(NS(=O)(=O)c2cc(NC(=O)/C=C/c3cccs3)ccc2N2CCOCC2)cc1	6.7%	-3.4	0.8	7.38µM*	?	3.6%[2.32 µM]
COC(=O)[C@@]1(Cc2ccc(OC)cc2)[C@H]2c3cc(C(=O)N4CCCC4)n(CCc4ccc(OC)c(Br)c4)c3C[C@H]2CN1C(=O)c1ccccc1	nt	nt	nt	nt	nt	-1.8%
COc1ccc(N2CCN(C(=O)CCNS(=O)(=O)c3ccc4c(c3)CCC(=O)N4)CC2)cc1	-22.2%	4.6	-0.9	180.3%	-20.9%	17.0%
COc1ccc(NC(=S)Nc2ccc(F)cc2)c(OC)c1	nt	nt	nt	nt	nt	-27.8%
COc1cc(/C=C(\C#N)C(=O)Nc2ccc(C(=O)O)cc2)ccc1OC(=O)c1cccc(F)c1	0.1%	-17.5	-6.1	?	15.1%	2.4%
CN(C)S(=O)(=O)c1ccc(C(=O)Nc2ccn(C)n2)cc1	-0.9%	38.8	16.7	37.3%	44.3%	0.8%
Cc1ccc(NS(=O)(=O)c2c(C)[nH]c(C)c2C(=O)N2CCCCC2)cc1F	1.2%	-12.6	-8.6	-3.1%	4.3%	-8.6%
Cc1cc(-c2ccccc2)nc2cc(C(=O)NCc3ccco3)nn12	1.5%	8.0	10.2	-13.8%	18.5%	-1.6%
Cc1nccn1CCCNC(=O)CC1C(=O)NCCN1Cc1ccc(F)cc1Cl (stereo unspecified)	5.6%	-7.2	-7.0	?	6.5%	7.7%
CCOC(=O)C1(CCc2ccccc2)CCN(C(=O)CCc2cnccn2)CC1	0.2%	55.0*	23.9*	10.8%	?	-9.3%
COc1ccc(C)cc1NC(=O)CSc1nnc(-c2ccc(Br)cc2)o1	8.2%	-8.6	1.3	-25.1%	31.2%	1.2%
Clc1ccccc1OCCNc1nc(NCC2CC2)nc2ccsc12	nt	nt	nt	nt	nt	-8.8%
Cn1c(-c2c(N)n(C3CCCC3)c3nc4ccccc4nc23)nc2ccccc21	-47.3%	-11.8	-5.2	8.28µM*	11.7µM*	159.0%
O=C(/C=C/c1cccs1)Nc1ccc(Br)cn1	-18.3%	59.8*	43.0*	327.7%	273.8%	-5.5%
Cc1ccc(/C=N/NC(=O)Nc2ccccc2)o1	-19.6%	99.9*	53.8*	?	199.2%	-0.2%
Cc1c(C(=O)Nc2cccc([N+](=O)[O-])c2)cnn1-c1ccccc1	-5.9%	113.5*	47.0*	179.1%	50.1%	4.4%
SMILES	SARS PLpro yeast	Shiga toxin inh	CHX counter	Pf growth 96h	Pf growth 48h	AMA1-RON2 inh
COc1ccc(CC(=O)N2CCCC(CNC(=O)c3ccccc3Cl)C2)cc1 (stereo unspecified)	-0.4%	33.1*	12.5	-29.8%	23.3%	-8.8%
O=C(CSc1nnc2ccccn12)NC(=O)c1ccccc1Cl	1.9%	nt	nt	nt	nt	0.0%
CCc1cc2c(Sc3nc4ccccc4s3)ncnc2s1	0.4%	24.3	14.0	?	1.85µM*	-18.1%
Cc1ccc(NC(=O)COC(=O)c2ccc(Cl)nc2)cc1S(=O)(=O)N1CCCCC1	0.3%	nt	nt	-14.5%	?	18.7%
Cc1ccnc(NC(=O)c2ccccc2NC(=O)c2ccc(Cl)cc2Cl)c1	5.5%	4.4	1.5	-106.6%	?	22.4%
O=C(CN(Cc1ccco1)C(=O)CCC(=O)Nc1ccccn1)NCc1ccccc1	1.4%	-13.8	-6.2	1.3%	0.7%	16.4%
CCOC(=O)c1c(C)sc2c1N(C(=O)CCl)c1cc(Cl)ccc1S2	-35.0%	-18.9	-5.3	14.7µM*	?	0.5%
COc1ccccc1C(=O)N/C(=C/c1ccc2c(c1)OCO2)C(=O)Nc1ccc(C(=O)O)cc1	-9.5%	-5.3	-3.9	-14.0%	?	-12.4%
O=C(CN1C(=O)C2CCCN2c2ncc(Cl)cc21)NCc1ccc2c(c1)OCO2 (stereo unspecified)	8.1%	-10.1	2.6	22.9%	9.28µM*	-1.6%
CNc1oc(-c2cccc3ccccc23)nc1C#N	-2.2%	63.7	5.1	16.5%	44.0%	6.6%
COc1ccc(-c2[nH]ncc2-c2cnn(-c3ccccc3)c2)c(O)c1	-21.3%	13.8	-2.4	-18.2%	?	60.0%
CCOC(=O)c1sc(NC(=O)CSc2nc3c(c(=O)n2-c2ccc(C)cc2)SCC3)c(C(=O)OCC)c1C	-1.5%	-6.5	1.4	11.7µM*	?	3.3%
CCOC(=O)c1cnc2ccc(OCC)cc2c1N(C)Cc1ccccc1	-46.3%	-4.6	-3.3	?	?	-16.9%
O=C1C=C(Nc2cccnc2)c2ccccc2C1=O	nt	nt	nt	nt	nt	-14.0%
CN(C)CCCNS(=O)(=O)c1ccc(N2CCN(Cc3ccc4c(c3)OCO4)CC2)c([N+](=O)[O-])c1	-0.4%	-5.8	-5.1	9.28µM*	11.7µM*	-13.5%
Cc1nc(-c2ccccc2)nc2[nH]c(=O)n(-c3ccccc3)c(=O)c12	0.8%	54.1*	31.0*	nt	39.5%	-4.5%
c1ccc2c(c1)oc1c(NCc3ccc4c(c3)OCO4)ncnc12	1.0%	-11.6	-1.8	-15.5%	15.0%	-2.8%
Cc1ccc(-c2cccc(NC(=O)C3C4C=CC(C4)C3C(=O)O)c2)o1 (stereo unspecified)	-3.1%	36.1	15.5	41.1%	nt	-19.5%
CN(C)S(=O)(=O)c1cccc(COC(=O)c2ccc(Cl)cc2O)c1	-5.9%	105.8*	44.5*	43.6%	?	14.8%
CC(=O)Nc1ccc(NC(=O)C/C(C)=N/NC(=O)COc2cc(C)c(Br)cc2Br)cc1	-6.3%	-10.7	3.8	11.7%	37.3%	84.2%
O=C(NC1CCCCC1)c1noc2c1CCCCC2	-1.8%	72.5*	39.1*	61.2%	125.2%	1.9%
COc1ccc(OC)c(CCNC(=O)CCc2cn(C)c3ccccc23)c1	1.0%	-3.9	-2.0	0.7%	-3.0%	-21.0%
CCOC(=O)C1(C)CCCN1C(=O)c1ccc(C(=O)OC)cc1 (stereo unspecified)	nt	nt	nt	nt	nt	-2.1%
Cc1ccc(S(=O)(=O)NC23CC4CC(CC(C4)C2)C3)cc1	1.2%	nt	nt	?	14.7µM*	-8.5%
O=C(/C=C/c1ccc([N+](=O)[O-])cc1)Nc1cccc(S(=O)(=O)NC2=NCCCCC2)c1	1.5%	nt	nt	nt	nt	-2.8%
CCCCC(=O)NNC(=O)N1c2ccccc2Sc2ccccc21	0.2%	-4.7	-4.6	-1.2%	-37.8%[0.00184 µM]	72.5%
